PolyA inh = blocks polyadenylation in yeast reporter cells; AID 1875; 300,000 tested, 0.02% active; S. cerevisiae SKY197-pL101 polyadenylation reporter, beta-gal luminescence; efflux-impaired pdr1/pdr3 knockout yeast; score 100 = 6 SD above DMSO; activity score, % at 12 µM;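 active = lowest replicate activity score at least 50, where 100 means six control SD above control mean; inconclusive = lowest score under 50 but half or more replicates reach 50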;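 note: yeast exposed to compound for 9 h at 30 °C; higher score means more reporter readthrough which indicates perturbed polyadenylation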
PfM18AAP inh = blocks P. falciparum M18 aspartyl aminopeptidase; 290,000 tested, 1.2% active; recombinant PfM18AAP, H-Glu-NHMec fluorogenic cleavage; inhibition, % at 7.35 µM;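 active = inhibition above the campaign mean inhibition over all tested compounds plus 3 SD, cut at about 28% in these data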;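 note: 0% = plate median of test compound wells and 100% = 2 mM ZnCl2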
CaV13 ICDI inh = Disruptors of the CACNA1D IQ motif to Ca2+-dependent inactivation inhibitor domain association, primary screening, Förster resonance energy transfer in intact living … | AID 743397 | 340,000 tested, 0.098% active | inhibition, % at 12.3 µM | HEK cells, CFP/YFP FRET ICDI-IQ, plate reader, 10 min; percent FRET-ratio fall versus neutral wells;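 active = mean replicate inhibition of at least 30% and at least 1% of replicates passing that level; inconclusive = only one of the two criteria is met; inactive = neither criterion is met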;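 note: 0% = median of the neutral control wells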
ALR H2O2 inh = human ALR oxidase inhibition via reduced H2O2; P55789; purified ALR, DTT oxidation, H2O2 HRP-luminol luminescence; inhibition, % (test concentration not listed); 290,000 tested, 3.8% active; AID 485317;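 active = mean replicate inhibition above about 79%, with every replicate also reaching it, limit read from the data; inconclusive = only one of the two criteria met; inactive = mean below limit and not every replicate reaching it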
Target sequence (P55789 whole entry, looked up): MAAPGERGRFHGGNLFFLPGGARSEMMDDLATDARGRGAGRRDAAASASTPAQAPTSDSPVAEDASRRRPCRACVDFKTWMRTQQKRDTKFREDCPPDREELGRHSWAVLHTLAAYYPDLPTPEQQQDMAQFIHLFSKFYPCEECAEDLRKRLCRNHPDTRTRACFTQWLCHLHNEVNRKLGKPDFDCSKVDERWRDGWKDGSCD
IDE inh = cellular human IDE inhibition | 320,000 tested, 0.41% active | inhibition, % at 5.59 µM | HEK cells, FAbetaB cleavage, fluorescence polarization;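 active = percent inhibition above the average of all tested compounds plus 3 SD, set per screening campaign, cut at about 16% in these data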;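 note: IDE supplied by intact live HEK cells; FP after avidin binding of uncleaved biotin substrate so inhibition keeps polarization high; 0% = DMSO wells and 100% = 60 µM reference IDE inhibitor Ii1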
IDE cell activ = IDE (human) activation, cell-based | P14735 | HEK cells, FAbeta-B cleavage, fluorescence polarization; 0% vehicle, 100% cell-free pure enzyme wells | activation, % at 5.96 µM | 340,000 tested, 0.073% active;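 active = activation above the mean of all tested compounds plus 3 SD, set per screening campaign, cut at about 17% in these data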
Numbers without * were called inactive; ? = inconclusive; / = no result given. Rows were chosen to be rich in hits. Some 4.1% of all compounds tested hit in one or more screens of this group.

SMILES	PolyA inh	PfM18AAP inh	CaV13 ICDI inh	ALR H2O2 inh	IDE inh	IDE cell activ
COc1cc2c(cc1NC(=O)CSc1ccc(C)cc1)oc1ccccc12	3	2	-8	-6	3	9
CC(OC(=O)c1ccc2c(c1)OCCO2)C(=O)c1ccccc1 (centres undefined)	14	/	-6	/	-1	0
COc1ccc(C(=O)N2CCCC(C(=O)N3CCN(c4ccccc4)CC3)C2)cc1 (centres undefined)	1	-6	-20	35	8	2
CNc1ccc(Cl)nn1	-5	-15	-6	-3	5	5
Cc1cccc(-n2c(-c3ccc(Br)o3)n[nH]c2=S)c1	1	/	-5	61	0	-4
O=C(NC(=O)c1cccc(F)c1)OC[C@@H]1CCCN2CCCC[C@H]12	1	-3	-6	/	-3	7
CNC[C@@H]1Oc2ccc(NS(=O)(=O)c3ccc(OC)cc3)cc2CC(=O)N([C@H](C)CO)C[C@@H]1C	/	/	/	0	2	22*
Cc1ccc(C(=O)CSC2=NC(N)=C(C#N)C3(CCCCC3)C2C(N)=O)cc1 (centres undefined)	-9	6	-5	97*	7	-2
CCn1cnc2cc(NCc3ccc(Br)cc3)ccc21	8	-15	-5	86*	0	/
C=CCN1C(=O)/C(=C\c2ccc(C)cc2)N=C1SCC(=O)NCCC	-13	-8	-5	98*	4	2
Cc1ccsc1/C=C1\SC(N2CC(C)OC(C)C2)=NC1=O (centres undefined)	12	-2	-2	100*	6	3
Cc1ccc(SCc2cn3ccccc3n2)cc1	3	2	-1	7	12	-3
COc1ccc2c(COC(=O)CNC(=O)C34CC5CC(CC(C5)C3)C4)cc(=O)oc2c1	2	-19	-6	-26	10	1
O=C(Nc1nnc(S(=O)(=O)N2CCOCC2)s1)c1ccccc1	-13	4	-7	99*	-2	5
NC(=S)NNc1c(F)c(F)c(F)c(F)c1F	-4	15	-2	98*	-2	0
FC(F)(F)c1cc(Oc2ccc(Cl)cc2)ncc1-c1nnc(-c2ccc(Cl)cc2)o1	8	-12	-19	/	-2	-1
COc1cc(NC(=O)CSc2nnc(-c3cc(C)on3)o2)cc(OC)c1	-20	-7	1	-7	4	1
OCCNc1c2ccccc2nc2ccccc12	28	-2	51*	-15	2	3
CC1=NN(C2=NS(=O)(=O)c3ccccc32)C(C)(O)C1 (centres undefined)	2	31*	-19	38	-3	6
CC(C)COCC(O)CCC(=O)NNC(=S)Nc1ccccc1 (centres undefined)	-8	16	-5	93*	-1	5
CN(c1ccccc1)c1ccc(/C=N/N2CCOCC2)cc1	11	3	-7	99*	0	5
CCOC(=O)C1CCCN(C2=NC(=O)/C(=C/c3ccc(OC)cc3)S2)C1 (centres undefined)	16	0	-18	-2	2	4
COC(=O)c1c(NC(=O)/C=C/C(=O)O)sc(C)c1-c1ccc(C(C)C)cc1	-2	7	-7	33	-1	0
NC(=O)NC(=O)COC(=O)c1ccc2noc(-c3ccccc3)c2c1	17	17	-4	-3	1	-5
C1=C(c2ccco2)N2CCN=C2S1	5	8	-18	80*	-1	9
SMILES	PolyA inh	PfM18AAP inh	CaV13 ICDI inh	ALR H2O2 inh	IDE inh	IDE cell activ
CCNc1ccc(C(=O)OCC)cc1NC(=O)c1cccc(N(C)C)c1	-4	-2	-8	0	-3	6
Cc1ccc(NC2CCCN(C(=O)c3cc(C(C)C)[nH]n3)C2)cc1C (centres undefined)	17	13	-2	99*	/	4
Cc1ccc(N(C(=O)CNC(=O)c2ccco2)C(C(=O)NC2CCCC2)c2ccncc2)cc1F (centres undefined)	3	-6	-2	0	10	2
COc1ccc(S(=O)(=O)NCC2CCCN(Cc3cccc(C(C)=O)c3)C2)cc1 (centres undefined)	11	-1	-7	76*	5	3
CCN(CC)c1ccc(/C=C(\C#N)C(=O)NCc2ccccc2)cc1	-28	-3	/	9	23*	-17
Cc1cccc2sc(NC(=O)C3c4ccccc4Oc4ccccc43)nc12	5	-5	-8	-6	-2	-4
CCCCCC(=O)Nc1ccc(C(=O)COC(=O)Cn2cnc3c2c(=O)n(C)c(=O)n3C)cc1	9	/	-6	-2	0	2
